According to ChEMBL document CHEMBL1961873, “Compounds: GSK PKIS; Assays: Nanosyn kinase panel” (2012):

What was measured:
[1] = biological target: Mitogen-activated protein kinase kinase kinase kinase 4 (Homo sapiens) (UniProt O95819); conditions: at 1 µM;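 also: reported figure is an averaged inhibition value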
[2] = biological target: Dual specificity mitogen-activated protein kinase kinase 1 (Homo sapiens) (UniProt Q02750); conditions: at 0.1 µM
[3] = biological target: Dual specificity mitogen-activated protein kinase kinase 1 (Homo sapiens) (UniProt Q02750); conditions: at 1 µM
[4] = biological target: Misshapen-like kinase 1 (Homo sapiens) (UniProt Q8N4C8); conditions: at 0.1 µM
Chain of Misshapen-like kinase 1 (Homo sapiens) (Q8N4C8 whole entry, looked up): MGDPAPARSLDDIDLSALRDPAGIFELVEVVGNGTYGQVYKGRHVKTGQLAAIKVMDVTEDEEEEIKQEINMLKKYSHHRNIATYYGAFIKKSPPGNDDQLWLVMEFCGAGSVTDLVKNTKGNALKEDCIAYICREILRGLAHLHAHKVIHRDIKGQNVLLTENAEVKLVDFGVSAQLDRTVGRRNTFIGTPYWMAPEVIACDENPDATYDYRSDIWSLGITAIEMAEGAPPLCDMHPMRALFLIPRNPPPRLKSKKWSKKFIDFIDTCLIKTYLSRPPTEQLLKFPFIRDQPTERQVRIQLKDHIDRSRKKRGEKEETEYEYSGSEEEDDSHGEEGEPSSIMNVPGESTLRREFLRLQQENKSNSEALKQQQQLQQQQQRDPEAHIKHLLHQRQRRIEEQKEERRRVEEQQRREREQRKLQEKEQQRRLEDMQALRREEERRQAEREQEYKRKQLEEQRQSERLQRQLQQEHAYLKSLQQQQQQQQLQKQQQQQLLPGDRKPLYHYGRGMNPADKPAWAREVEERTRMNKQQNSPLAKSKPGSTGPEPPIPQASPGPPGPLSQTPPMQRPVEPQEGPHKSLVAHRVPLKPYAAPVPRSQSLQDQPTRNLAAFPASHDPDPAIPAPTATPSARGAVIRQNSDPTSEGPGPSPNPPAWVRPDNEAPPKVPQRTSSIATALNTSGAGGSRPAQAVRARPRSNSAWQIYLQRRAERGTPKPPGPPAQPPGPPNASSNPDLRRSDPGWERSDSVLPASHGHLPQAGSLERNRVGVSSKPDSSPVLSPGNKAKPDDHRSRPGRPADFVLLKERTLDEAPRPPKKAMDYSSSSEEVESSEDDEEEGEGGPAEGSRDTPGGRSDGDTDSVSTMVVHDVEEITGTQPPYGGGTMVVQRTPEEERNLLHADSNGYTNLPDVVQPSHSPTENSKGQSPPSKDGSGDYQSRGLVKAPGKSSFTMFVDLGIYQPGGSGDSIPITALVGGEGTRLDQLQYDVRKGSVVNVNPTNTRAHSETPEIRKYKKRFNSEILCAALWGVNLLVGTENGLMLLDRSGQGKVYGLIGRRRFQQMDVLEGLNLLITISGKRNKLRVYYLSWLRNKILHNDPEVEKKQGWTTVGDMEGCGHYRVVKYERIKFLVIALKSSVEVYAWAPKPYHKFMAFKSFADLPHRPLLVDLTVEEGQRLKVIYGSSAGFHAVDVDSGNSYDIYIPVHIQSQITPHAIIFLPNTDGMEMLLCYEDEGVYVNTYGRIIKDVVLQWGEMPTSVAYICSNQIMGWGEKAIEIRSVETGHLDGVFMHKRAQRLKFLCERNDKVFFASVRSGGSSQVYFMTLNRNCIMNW

[5] = biological target: Misshapen-like kinase 1 (Homo sapiens) (UniProt Q8N4C8); conditions: at 1 µM
[6] = biological target: T1, Serine/threonine-protein kinase 4 (Homo sapiens) (UniProt Q13043); conditions: at 0.1 µM
T1 sequence (whole entry): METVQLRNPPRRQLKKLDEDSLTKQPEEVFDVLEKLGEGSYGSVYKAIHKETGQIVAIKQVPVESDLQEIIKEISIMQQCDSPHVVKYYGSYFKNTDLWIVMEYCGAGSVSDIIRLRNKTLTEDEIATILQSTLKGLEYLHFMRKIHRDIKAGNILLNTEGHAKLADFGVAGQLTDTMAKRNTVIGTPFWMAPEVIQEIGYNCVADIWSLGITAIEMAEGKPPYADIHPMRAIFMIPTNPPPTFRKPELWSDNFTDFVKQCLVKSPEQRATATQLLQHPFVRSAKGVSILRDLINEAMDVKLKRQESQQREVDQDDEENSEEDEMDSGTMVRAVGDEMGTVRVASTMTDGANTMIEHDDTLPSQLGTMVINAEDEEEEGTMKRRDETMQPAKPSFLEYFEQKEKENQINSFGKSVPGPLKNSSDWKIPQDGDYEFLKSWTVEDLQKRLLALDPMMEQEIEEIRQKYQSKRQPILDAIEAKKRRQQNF

[7] = biological target: T1, Serine/threonine-protein kinase 4 (Homo sapiens); conditions: at 1 µM
[8] = biological target: T2, Serine/threonine-protein kinase 3 (Homo sapiens) (UniProt Q13188); conditions: at 0.1 µM
T2 sequence (whole entry): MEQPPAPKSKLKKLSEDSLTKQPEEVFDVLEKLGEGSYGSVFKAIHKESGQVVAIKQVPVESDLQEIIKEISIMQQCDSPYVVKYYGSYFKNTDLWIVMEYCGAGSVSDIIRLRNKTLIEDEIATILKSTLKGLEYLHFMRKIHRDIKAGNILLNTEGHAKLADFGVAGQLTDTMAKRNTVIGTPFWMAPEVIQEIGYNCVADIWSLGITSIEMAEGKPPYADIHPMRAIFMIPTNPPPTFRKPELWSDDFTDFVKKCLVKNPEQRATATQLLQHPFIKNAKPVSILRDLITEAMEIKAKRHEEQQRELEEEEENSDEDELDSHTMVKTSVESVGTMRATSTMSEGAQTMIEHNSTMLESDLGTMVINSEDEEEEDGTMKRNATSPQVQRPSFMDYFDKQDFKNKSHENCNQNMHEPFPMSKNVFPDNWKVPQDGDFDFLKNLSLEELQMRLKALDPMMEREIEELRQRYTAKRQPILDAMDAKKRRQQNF

[9] = biological target: T2, Serine/threonine-protein kinase 3 (Homo sapiens); conditions: at 1 µM
[10] = biological target: Serine/threonine-protein kinase 26 (Homo sapiens) (UniProt Q9P289); conditions: at 0.1 µM
[11] = biological target: Serine/threonine-protein kinase 26 (Homo sapiens) (UniProt Q9P289); conditions: at 1 µM
[12] = biological target: Serine/threonine-protein kinase PAK 1 (Homo sapiens) (UniProt Q13153); conditions: at 0.1 µM
Chain of Serine/threonine-protein kinase PAK 1 (Homo sapiens) (Q13153 whole entry): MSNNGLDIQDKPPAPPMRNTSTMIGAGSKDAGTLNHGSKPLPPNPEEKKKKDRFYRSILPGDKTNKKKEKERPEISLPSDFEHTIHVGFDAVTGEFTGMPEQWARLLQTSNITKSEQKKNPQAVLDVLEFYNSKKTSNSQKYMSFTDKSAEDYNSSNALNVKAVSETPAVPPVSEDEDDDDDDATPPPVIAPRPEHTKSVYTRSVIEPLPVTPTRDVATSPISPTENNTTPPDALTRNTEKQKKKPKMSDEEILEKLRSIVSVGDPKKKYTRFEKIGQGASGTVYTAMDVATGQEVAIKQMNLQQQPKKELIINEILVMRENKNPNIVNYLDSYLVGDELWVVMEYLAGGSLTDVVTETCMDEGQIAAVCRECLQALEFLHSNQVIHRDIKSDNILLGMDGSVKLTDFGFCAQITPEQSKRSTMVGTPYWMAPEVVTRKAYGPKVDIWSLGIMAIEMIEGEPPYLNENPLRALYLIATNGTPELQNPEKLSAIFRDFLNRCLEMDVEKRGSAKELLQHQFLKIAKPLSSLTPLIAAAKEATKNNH

[13] = biological target: Serine/threonine-protein kinase PAK 1 (Homo sapiens) (UniProt Q13153); conditions: at 1 µM
[14] = biological target: Serine/threonine-protein kinase PAK 2 (Homo sapiens) (UniProt Q13177); conditions: at 0.1 µM
[15] = biological target: Serine/threonine-protein kinase PAK 2 (Homo sapiens) (UniProt Q13177); conditions: at 1 µM
[16] = biological target: Serine/threonine-protein kinase PAK 3 (Homo sapiens) (UniProt O75914); conditions: at 0.1 µM
Chain of Serine/threonine-protein kinase PAK 3 (Homo sapiens) (O75914 whole entry, looked up): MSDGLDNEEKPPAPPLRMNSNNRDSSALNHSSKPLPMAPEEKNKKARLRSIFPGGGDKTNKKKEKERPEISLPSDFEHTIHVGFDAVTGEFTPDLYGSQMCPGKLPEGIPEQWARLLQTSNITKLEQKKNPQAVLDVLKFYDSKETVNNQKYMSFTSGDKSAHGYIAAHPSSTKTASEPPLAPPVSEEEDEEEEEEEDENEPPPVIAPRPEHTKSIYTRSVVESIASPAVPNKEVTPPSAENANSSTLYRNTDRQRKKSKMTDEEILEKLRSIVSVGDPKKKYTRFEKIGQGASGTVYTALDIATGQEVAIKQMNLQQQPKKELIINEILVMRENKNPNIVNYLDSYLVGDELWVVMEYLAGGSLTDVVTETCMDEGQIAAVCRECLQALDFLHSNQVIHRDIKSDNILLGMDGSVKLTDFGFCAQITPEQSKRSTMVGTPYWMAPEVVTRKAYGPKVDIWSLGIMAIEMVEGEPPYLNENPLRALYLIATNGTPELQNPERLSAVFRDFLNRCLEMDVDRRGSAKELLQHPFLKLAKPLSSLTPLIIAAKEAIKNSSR

[17] = biological target: Serine/threonine-protein kinase PAK 3 (Homo sapiens) (UniProt O75914); conditions: at 1 µM
[18] = biological target: Serine/threonine-protein kinase PAK 5 (Homo sapiens) (UniProt Q9P286); conditions: at 0.1 µM
[19] = biological target: Serine/threonine-protein kinase PAK 5 (Homo sapiens) (UniProt Q9P286); conditions: at 1 µM
[20] = biological target: Serine/threonine-protein kinase PAK 6 (Homo sapiens) (UniProt Q9NQU5); conditions: at 0.1 µM;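 also: mean PAK6 inhibition reported from the GSK PKIS screen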
Chain of Serine/threonine-protein kinase PAK 6 (Homo sapiens) (Q9NQU5 whole entry, looked up): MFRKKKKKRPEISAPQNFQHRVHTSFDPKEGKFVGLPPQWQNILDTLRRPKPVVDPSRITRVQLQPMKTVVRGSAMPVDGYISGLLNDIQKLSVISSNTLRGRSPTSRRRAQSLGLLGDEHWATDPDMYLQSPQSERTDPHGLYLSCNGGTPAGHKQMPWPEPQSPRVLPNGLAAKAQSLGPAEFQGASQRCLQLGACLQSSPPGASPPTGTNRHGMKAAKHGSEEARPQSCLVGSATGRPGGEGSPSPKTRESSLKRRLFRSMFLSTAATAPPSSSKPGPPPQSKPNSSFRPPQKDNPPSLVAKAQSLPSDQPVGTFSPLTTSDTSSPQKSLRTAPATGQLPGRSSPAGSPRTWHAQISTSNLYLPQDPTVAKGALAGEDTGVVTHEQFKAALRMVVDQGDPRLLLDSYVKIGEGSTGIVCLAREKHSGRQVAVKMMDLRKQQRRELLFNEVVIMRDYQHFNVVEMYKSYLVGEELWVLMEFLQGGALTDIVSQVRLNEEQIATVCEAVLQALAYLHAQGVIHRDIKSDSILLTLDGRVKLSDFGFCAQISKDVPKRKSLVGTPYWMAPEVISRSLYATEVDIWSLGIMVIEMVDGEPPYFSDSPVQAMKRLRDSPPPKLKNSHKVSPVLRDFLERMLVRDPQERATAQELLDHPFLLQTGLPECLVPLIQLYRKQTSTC

Chain of Mitogen-activated protein kinase kinase kinase kinase 4 (Homo sapiens) (O95819 2-1239 limits assumed): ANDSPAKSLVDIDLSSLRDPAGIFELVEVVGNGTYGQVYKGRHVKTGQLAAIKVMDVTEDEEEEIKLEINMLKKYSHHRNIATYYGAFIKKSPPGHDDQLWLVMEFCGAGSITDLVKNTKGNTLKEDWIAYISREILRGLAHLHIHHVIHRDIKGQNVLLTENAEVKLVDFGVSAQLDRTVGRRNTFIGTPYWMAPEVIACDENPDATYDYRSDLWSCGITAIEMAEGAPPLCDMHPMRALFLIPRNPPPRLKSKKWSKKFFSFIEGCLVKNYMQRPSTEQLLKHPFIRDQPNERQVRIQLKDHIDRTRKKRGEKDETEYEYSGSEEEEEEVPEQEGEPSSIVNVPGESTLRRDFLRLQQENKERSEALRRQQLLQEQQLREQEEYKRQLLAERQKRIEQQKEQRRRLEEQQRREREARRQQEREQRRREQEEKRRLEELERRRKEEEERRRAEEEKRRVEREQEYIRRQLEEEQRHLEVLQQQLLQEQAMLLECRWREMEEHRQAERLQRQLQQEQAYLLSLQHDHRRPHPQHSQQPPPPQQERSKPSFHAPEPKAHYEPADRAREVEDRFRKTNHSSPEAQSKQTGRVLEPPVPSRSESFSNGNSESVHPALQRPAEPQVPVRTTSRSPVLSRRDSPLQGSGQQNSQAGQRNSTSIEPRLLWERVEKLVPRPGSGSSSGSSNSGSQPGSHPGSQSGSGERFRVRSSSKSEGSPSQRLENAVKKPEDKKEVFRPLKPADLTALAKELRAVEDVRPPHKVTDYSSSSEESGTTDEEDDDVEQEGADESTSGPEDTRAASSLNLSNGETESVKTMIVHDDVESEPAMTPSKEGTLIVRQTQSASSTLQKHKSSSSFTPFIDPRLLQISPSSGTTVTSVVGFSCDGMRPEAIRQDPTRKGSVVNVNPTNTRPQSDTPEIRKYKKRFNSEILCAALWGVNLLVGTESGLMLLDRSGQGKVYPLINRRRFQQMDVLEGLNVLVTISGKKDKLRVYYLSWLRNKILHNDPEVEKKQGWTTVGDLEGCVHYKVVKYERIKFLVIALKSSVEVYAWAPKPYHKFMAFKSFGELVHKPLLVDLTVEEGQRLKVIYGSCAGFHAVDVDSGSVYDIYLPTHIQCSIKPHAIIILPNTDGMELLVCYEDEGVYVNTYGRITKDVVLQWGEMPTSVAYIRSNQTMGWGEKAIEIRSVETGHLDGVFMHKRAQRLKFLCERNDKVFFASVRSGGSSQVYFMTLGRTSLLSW
Chain of Dual specificity mitogen-activated protein kinase kinase 1 (Homo sapiens) (Q02750 whole entry): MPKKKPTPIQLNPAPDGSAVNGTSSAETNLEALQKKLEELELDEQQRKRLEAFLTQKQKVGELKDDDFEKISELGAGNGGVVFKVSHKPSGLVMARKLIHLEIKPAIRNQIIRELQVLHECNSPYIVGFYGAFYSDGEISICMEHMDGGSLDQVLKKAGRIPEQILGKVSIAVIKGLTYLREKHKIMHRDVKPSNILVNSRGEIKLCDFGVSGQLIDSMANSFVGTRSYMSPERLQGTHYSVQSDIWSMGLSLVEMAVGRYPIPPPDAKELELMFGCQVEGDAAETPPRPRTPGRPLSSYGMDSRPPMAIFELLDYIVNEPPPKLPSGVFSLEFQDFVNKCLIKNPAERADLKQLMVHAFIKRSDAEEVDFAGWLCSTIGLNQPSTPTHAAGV

Structure (SMILES)	inhibition [1] [%]	inhibition [2] [%]	inhibition [3] [%]	inhibition [4] [%]	inhibition [5] [%]	inhibition [6] [%]	inhibition [7] [%]	inhibition [8] [%]	inhibition [9] [%]	inhibition [10] [%]	inhibition [11] [%]	inhibition [12] [%]	inhibition [13] [%]	inhibition [14] [%]	inhibition [15] [%]	inhibition [16] [%]	inhibition [17] [%]	inhibition [18] [%]	inhibition [19] [%]	inhibition [20] [%]
COc1cc2ncnc(Nc3ccc(C)c(O)c3)c2cc1OC	21.4	6.11	5.54	9.75	18	5.24	9.47	5.84	8.26	-1.09	-1.08	6.98	7.41	1.81	2.35	5.88	5.36	0.51	7.08	-1.14
N#Cc1cccc(Nc2nccc(-c3cnn4ncccc34)n2)c1	64.3	19.5	63	16.6	53.4	8.96	27.6	7.72	24.4	-0.39	3.34	8.03	7.42	1.67	3.52	3.6	5.22	0.7	12.7	-4.74
CC(C)c1ccc2c(c1)NC(=O)/C2=N/Nc1ccc(S(N)(=O)=O)cc1	62.3	0.83	1.72	10.1	48.9	1.52	11.2	1.12	9.13	-0.9	0.01	-1.3	3.93	-1.91	-1.73	-1.11	0.37	-6.19	-0.94	-8.22
COc1cccc(-n2ncc3c(N/N=C/c4ccc(C)cc4)ncnc32)c1	21	4.05	3.78	7.18	16.1	5.34	13.2	6.16	11.4	-1.81	-3.2	10	9.32	1.75	1.47	6.06	6.42	6.1	10.7	
Cc1ccc(Nc2ccnc(Nc3cccc(C(N)=O)c3)n2)cc1O	28.9	4.22	4.94	6.27	22	5.18	12.2	4.59	10.1	0.27	2.75	5.46	8.57	1.77	1.45	3.06	3.98	5.17	11.2	
COc1cccc(-n2ncc3c(N/N=C/c4ccc(S(C)(=O)=O)cc4)ncnc32)c1	59.4	1.79	1.58	13.4	50.3	1.66	4.3	0.59	2.91	1.71	2.58	2.37	3.02	-0.07	-0.47	0.46	1.53	2.27	10.1	-8.81
COC(=O)c1ccc2c(c1)C(=Cc1cc(Br)c(O)c(Br)c1)C(=O)N2	84.7	3.31	5.79	26.4	75.2	3.54	19	4.78	19.5	1.49	15.1	8.19	10.1	1.7	1.99	4.21	5.43	7.06	10.8	
c1ccc(Nc2ncc(-c3ccccc3)o2)cc1	25.9	5.07	4.19	6.17	19	2.36	4.87	4.89	6.36	-1.38	0.04	6.49	10.6	0.76	2.87	5.16	4.34	2.74	2.9	
COc1cccc(-n2nc(C)c3c(N/N=C(\C)c4ccncc4)ncnc32)c1	4.83	-0.14	-0.11	1.43	6.12	1.29	1.63	1.78	3.56	-0.95	1.92	-1.07	5.57	-1.35	-0.3	0.46	2.49	-0.74	-1.22	
COC(=O)c1cncc(/C=C/c2c(C)cc(O)cc2C)c1	18.8	4.72	4.21	5.24	14.9	7.04	9.84	7.02	9.92	-1.08	-1.43	4.61	0.91	2.48	0.99	4.48	4.33	9.23	2.77	1.5
Cc1cc(-c2ccccn2)cc(C)c1/C=C/c1cncc(-c2nn[nH]n2)c1	13.5	3.04	4.93	2.69	9.19	3.88	8.04	3.7	7.75	-1.78	5.19	6.38	6.81	1.95	2.95	4.9	5.22	1.64	0.08	
NC(=O)c1cccc(Nc2nccc(Nc3cccc(F)c3)n2)c1	44.9	-0.23	1.42	6.07	33.3	0.59	12.2	1.63	6.4	-0.81	2.97	0.29	2.79	0.32	0.69	0.23	2.37	-1.35	1.21	
CCn1c(-c2nonc2N)nc2c(C#CC(C)(C)O)nc(OCCNC)cc21	6.25	3.55	3.92	5.45	5.87	3.15	6.97	5.27	7.27	-3.54	-1.03	8.56	5.49	1.23	2.27	3.16	5.05	3.8	12.5	
O=C(Nc1ccc(Oc2ccc3[nH]c(NC(=O)c4ccco4)nc3c2)cc1)Nc1cc(C(F)(F)F)ccc1F	5.1	0.55	1.24	0.49	-0.52	-0.01	0.17	-1.13	-0.98	0.66	0.33	-2.95	-0.15	0.17	0.57	-0.21	0.34	6.4	6.36	2.79
